Screening data deposited in PubChem BioAssay by NMMLSC.
In the library only some 0.37% were active in any assay of this set; here they are far more common.
Rab2 wt GTP: modulators of GTP binding to Rab2A wildtype, primary screen, biochemical, dog, bead-based flow cytometry, multiplex; AID 760, 2007; GST-Rab2 wt beads, Bodipy-GTP binding; 0.19% of 190,000 active; GTP binding activity, % at 10 µM;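 active = GTP binding activity at least 20 points away from 100%, either lowered or raised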
Rac1 act GTP bind: GTP binding modulators of activated mutant Rac1, primary screen, biochemical, bead-based flow cytometry, multiplex, fluorescent GTP; GST-Rac1 activated beads; actives lie on both sides; 100% means binding = to untreated wells; Ras-related C3 botulinum toxin substrate 1 (Homo sapiens), P63000; 0.11% of 190,000 active; AID 764, 2007; percent activity (GTP binding), % at 10 µM;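 active = GTP binding at least 20 percentage points away from the 100% baseline, in either direction, so actives lie on both sides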
Rac1 wt GTP bind: wildtype Rac1 GTP binding modulators, primary screen, biochemical, GST-Rac1 beads, flow cytometry, multiplex. Ras-related C3 botulinum toxin substrate 1 (Homo sapiens), P63000. fluorescent GTP binding; actives lie on both sides; 0 = cold GTP competed, 100 = untreated. GTP binding activity (% of control), % at 10 µM. 0.27% of 190,000 active. AID 757, 2007;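 active = GTP binding activity at least 20 points away from the 100% control level, either lower or higher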
Cdc42 wt: modulators of GTP binding to wildtype Cdc42, primary screen, biochemical, multiplex bead flow cytometry, Bodipy-GTP; Cell division control protein 42 homolog (Homo sapiens), P60953; GST-Cdc42 beads; actives lie on both sides; percent activity (GTP binding), % at 10 µM; 0.2% of 190,000 active; AID 761, 2007;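 active = percent activity GTP binding at least 20 points away from the 100% baseline, either down as inhibitor or up as activator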;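 also: median bead fluorescence of bound Bodipy-FL-GTP at 100 nM; below 100% means less GTP binding so inhibitor and above means activator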
Target sequence (P60953 whole entry, looked up): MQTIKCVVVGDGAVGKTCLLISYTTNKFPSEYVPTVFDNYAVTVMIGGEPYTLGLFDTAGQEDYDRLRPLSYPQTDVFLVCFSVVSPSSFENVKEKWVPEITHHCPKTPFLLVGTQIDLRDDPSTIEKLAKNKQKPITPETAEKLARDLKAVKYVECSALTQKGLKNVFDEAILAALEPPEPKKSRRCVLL
Rab7 wt modul: modulators of GTP binding to Rab7, primary screen, biochemical, wildtype, multiplex bead flow cytometry. GST-Rab7 beads, fluorescent GTP binding; actives lie on both sides; untreated = 100%, excess cold GTP = 0%. GTP binding activity (percent of control), % at 10 µM. 0.055% of 190,000 active. AID 758, 2007;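 active = fluorescent GTP binding to Rab7 beads changed by at least 20 points from the 100% baseline, either direction, mostly lower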;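 also: median green fluorescence of bound Bodipy-FL-GTP per Rab7 bead population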
HRas wt GTP bind: modulators of GTP binding to HRas wildtype, primary screen, biochemical, bead-based flow cytometry, multiplex; GTPase HRas (Homo sapiens), P01112; GST-Ras wt beads, Bodipy-FL-GTP binding; actives lie on both sides; GTP binding activity, % at 10 µM; 0.14% of 190,000 active;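 active = GTP binding activity at least 20% away from the 100% baseline, either lowered as inhibitor or raised as activator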
Target sequence (P01112 whole entry, looked up): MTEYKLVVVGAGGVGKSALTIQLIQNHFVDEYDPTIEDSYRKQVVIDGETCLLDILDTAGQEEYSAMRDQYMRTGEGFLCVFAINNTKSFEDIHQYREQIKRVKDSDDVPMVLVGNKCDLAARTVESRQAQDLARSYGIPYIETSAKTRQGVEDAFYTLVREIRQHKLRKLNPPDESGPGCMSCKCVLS
A number is an active result; i = inactive; [ ] = remark or other dose.

SMILES	Rab2 wt GTP	Rac1 act GTP bind	Rac1 wt GTP bind	Cdc42 wt	Rab7 wt modul	HRas wt GTP bind
O=c1c2ccccc2nc2c3ccccc3c(NCCO)nn12	62	78	63	58	i	62
Cc1[nH]nc2c1C(c1ccsc1)C1=C(CC(C)(C)CC1=O)N2 (stereo unspecified)	i	i	i	i	i	i
COc1ccc(-c2c(C)[nH]n3c(=O)c(Cc4ccccc4)c(C)nc23)cc1	77	i	i	i	i	i
Cc1noc(C)c1COc1cccc(C(=O)NCc2ccccc2Cl)c1	69	74	72	71	67	52
Cc1ccccc1NC(=O)COC(=O)c1ccc(S(C)(=O)=O)c([N+](=O)[O-])c1	i	i	i	i	i	i
Cc1nc2cccc(C)n2c(=O)c1Cl	i	i	120[activator]	i	i	i
CCC(C(=O)NC1CCCC1)N(C(=O)Cn1nnc(-c2ccc(C)o2)n1)c1cnc2ccccc2c1 (stereo unspecified)	i	i	125[activator]	i	i	i
CS(=O)(=O)c1ccc(C(=O)OCc2nnc(-c3ccccc3)o2)cc1[N+](=O)[O-]	i	74	i	76	i	i
CCCc1ccc(OCC(=O)Nc2cc(S(=O)(=O)CC)ccc2O)cc1	i	i	i	i	i	i
CCOC(=O)c1ccc(NC(=O)c2c(NC(=O)CCC(=O)O)sc3c2CCCCC3)cc1	i	i	i	i	i	i
COc1ccccc1-c1c(C)[nH]n2c(=O)c(Cc3ccccc3)c(C)nc12	i	i	i	i	i	i
Cc1ccc(C(=O)Nn2c(O)c(C=C3N=c4ccccc4=N3)sc2=S)cc1	i	79	72	73	i	73
Cn1[nH]c(C(F)(F)F)c(C=Nc2ccc(Cl)cc2)c1=O	i	i	i	i	i	i
CC1=C(C#N)c2nc(N)c(C#N)c(C)c2/C1=C\c1ccc(-c2ccccc2C(=O)O)o1	76.0	i	75.0	78.0	i	i
CS(=O)(=O)N1CCN(C(=O)C2c3ccccc3Oc3ccccc32)CC1	i	i	121.0[activator]	i	i	i
CCc1ccc(NC(=O)c2cc3c(C)nc4ccccc4c3o2)cc1	i	i	75	i	i	i
O=S(=O)(Nc1cccc(-c2cn3cccnc3n2)c1)c1ccc(-c2ccccc2)cc1	i	i	i	i	i	i
c1ccc(CN2CCN(CCOCCOc3cccc4ccccc34)CC2)cc1	78	i	i	i	i	i
Cc1cnc(CNC(=O)c2ccc(OC3CCN(C(=O)C4CC4)CC3)cc2)cn1	i	i	i	i	i	i
COc1ccc(C)cc1NC(=O)c1cc2c(CO)cnc(C)c2oc1=N	i	i	i	i	i	i
O=C(Nc1c(F)cccc1F)c1cnc(N2CCN(c3ccccn3)CC2)c2ccccc12	i	i	131[activator]	i	i	i
O=C(/C=C/c1cccc([N+](=O)[O-])c1)OCC(=O)c1ccccc1	i	i	i	i	i	i
O=C(Nc1cccc2ccccc12)c1cnccn1	67.0	77.0	i	73.0	75.0	71.0
O=C(OCc1nnc(-c2ccccc2)o1)c1ccc(Cl)cc1	i	i	i	i	i	i
COc1ccc(CC(=O)Nc2ccc(C(=O)Nc3nccs3)cc2)cc1OC	73	i	i	73	i	77
SMILES	Rab2 wt GTP	Rac1 act GTP bind	Rac1 wt GTP bind	Cdc42 wt	Rab7 wt modul	HRas wt GTP bind
COc1cc2c(cc1OC)-c1cc(NC3CCCCCC3)nc(=O)n1CC2	75	i	i	77	i	75
CN1CCC(=NNC(=O)C(=O)Nc2ccccc2F)CC1	i	i	i	i	i	i
O=c1c2ccccc2nc2c3ccccc3c(NCc3cccnc3)nn12	72	i	69	72	i	75
O=C(N/N=C/c1ccccc1Br)C1CC1	i	i	i	i	i	i
Nc1c(S(=O)(=O)c2cccs2)c2nc3ccccc3nc2n1/N=C/c1cccc(O)c1	46	64	64	45	73	47
N#CC(C#N)=C1C=CC=CN1/C(=C\c1ccccc1Cl)C(=O)c1ccccc1	i	i	i	78.0	i	i
COc1cc(/C=C/c2ccc3cccc([N+](=O)[O-])c3n2)ccc1OCC(=O)O	69.0	i	i	70.0	i	72.0
COc1ccc(C(=O)NC(=S)N2CC(C)OC(C)C2)cc1 (stereo unspecified)	i	i	137.0[activator]	154.0[activator]	i	i
COc1cc(/C=C(\C#N)c2nc3ccc(C)cc3[nH]2)cc([N+](=O)[O-])c1O	77.0	i	70.0	78.0	i	i
NC1=NC(=O)/C(=C\c2ccc(O)c([N+](=O)[O-])c2)S1	63	i	78	61	i	66
COc1cc(C(=O)NC(=S)Nc2ccc3c(c2)C(=O)N(C)C3=O)cc(OC)c1OC	i	i	i	i	i	i
CCOC(=O)c1cc(C(=O)OCC)c2ccccn2c1=O	i	i	i	i	76	79
Cc1ccc(C)c2sc(NC(=O)c3nc4ccccc4s3)nc12	i	i	i	i	i	i
CC1(/[N+]([O-])=C/c2ccccc2F)CCCCC1=O (stereo unspecified)	i	i	i	i	i	i
